From PubChem BioAssay (NCATS)
Records with an inconclusive call do not appear. Calls of active or inactive are those of the source. Unless noted, calls follow the shape of the dose curve; as a rule, active = well fitted curve in the direction sought with a large enough effect; inconclusive = small, poorly fitted or top-dose-only effect, or another doubt; inactive = no such curve, though single readings can be large; an effect the other way counts as inactive or inconclusive.

Assays:
[1] = target: Lysosomal acid glucosylceramidase (Homo sapiens) (UniProt P04062); experiment: Glucocerebrosidase-p2 (AID 348; in the data active = potency below about 10 µM; also: potency is read from the fitted curve at half-maximal effect); conditions: purified GBA, blue fluorogenic substrate, 40 min
In short: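 Compounds titrated from 0.6 nM upwards against 0.2 nM enzyme in pH 5.9 citric acid/KH2PO4, taurocholate, tween-20; blue fluorogenic substrate 80 uM, 40 min room temperature, stopped and read Ex 365/Em 440 for AC50.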

[2] = AP1 Signaling Pathway (AID 357; active = well fitted curve in either direction with a large enough effect, not every such curve was filed as active;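 also: ME-180 reporter cells stimulated with EGF at its EC50 level; % is scaled to controls: 0 for no effect and ±100 for the full control effect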); conditions: ME-180 AP-1-bla reporter, EGF-induced, beta-lactamase ratio, 5 h; at 7.69 µM (top of the series) unless noted
In short: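 A ratiometric CCF4 readout (405 nm excitation; 460 and 530 nm emission) quantified AP-1-driven beta-lactamase in ME-180 cells after 5 h with compound and EC50 EGF; AC50 values were derived for activators and inhibitors.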

[3] = target: Cytochrome P450 1A2 (Homo sapiens) (UniProt P05177); experiment: p450-cyp1a2 (AID 410; calls by dose curve; also: potency is read from the fitted curve at half-maximal effect); conditions: recombinant CYP1A2, luciferin-ME demethylation, luminescence; series mostly up to 57 µM
In short: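 Human CYP1A2 (20nM) demethylated Luciferin-ME at its Km (100uM) in 100mM KPO4. After 10 min compound preincubation, NADPH regeneration ran the reaction 60 min at room temperature. Luciferin was read by luminescence, normalized to 57 uM furafylline.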

[4] = NFAT Signaling Pathway (AID 444; active = well fitted curve in either direction with a large enough effect, not every such curve was filed as active;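 also: carbachol stimulus at about its EC50 of 1 µM final; % is scaled to controls: 0 for no effect and ±100 for the full control effect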); conditions: Jurkat NFAT-bla M1, carbachol, beta-lactamase ratio, 5 h; at 7.69 µM (top of the series) unless noted
In short: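 Jurkat cells carrying an NFAT-driven β-lactamase reporter and co-transfected muscarinic M1 receptor were treated with compound plus carbachol (1 uM final, an EC50 level) for 5 h at 37 °C. CCF4 loading followed for 1 h at RT; 460/530 nm ratio gave %activity.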

[5] = Stat Signaling Pathway (AID 446; active = well fitted curve in either direction with a large enough effect, not every such curve was filed as active;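 also: ME-180 cervical cancer cells given 40 pM IL-6 alongside compound; SIE-controlled beta-lactamase reporter measured as 460/530 nm FRET emission ratio; % is scaled to controls: 0 for no effect and ±100 for the full control effect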); conditions: ME-180 SIE beta-lactamase reporter, IL-6 stimulated, 5 h; at 7.69 µM (top of the series) unless noted
In short: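 IL-6/STAT signaling read in ME-180 cells via an SIE beta-lactamase reporter. Stimulus was 40 pM IL-6 (its AC50) for 5 hrs, so both activation and inhibition register.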

[6] = target: Glucocorticoid receptor (Homo sapiens) (UniProt P04150); experiment: GR-GFP Redistribution (AID 450;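 active = compounds whose dose series gives a full or clear partial fitted curve of increased nuclear translocation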; also: potency is read from the fitted curve at half-maximal effect); conditions: U2OS GR-GFP nuclear translocation, laser cytometry, 2 h
[7] = target: Glucocorticoid receptor (Homo sapiens) (UniProt P04150); experiment: GR-EFC Redistribution (AID 451; calls by dose curve; also: potency is read from the fitted curve at half-maximal effect); conditions: CHO-K1 GR-EFC translocation, beta-gal luminescence, 2 h
In short: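 CHO-K1 cells stably expressing nuclear-localized β-gal enzyme acceptor and GR fused C-terminally to the enzyme donor fragment; ligand-driven nuclear translocation restores β-gal by complementation. Compounds titrated up to 46 uM final, 2 h at 37 °C; luminescence read.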

[8] = target: Mitogen-activated protein kinase 10 (Mus musculus) (UniProt Q61831); experiment: JNK3 AlphaScreen Assay (AID 530; active = well fitted curve in either direction with a large enough effect, not every such curve was filed as active;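 also: kinase came from lysate of stimulated human HepG2 cells; signal reports phosphorylation of biotinylated GST-cJun 1-79 at Ser73 with 10 µM ATP; % is scaled to controls: 0 for no effect and ±100 for the full control effect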); conditions: JNK3 lysate, c-Jun phosphorylation; series mostly up to 57.1 µM
In short: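 JNK3 came from HepG2 lysates pre-activated with IL-1beta and TNF-alpha and phosphorylated biotinylated GST-cJun (1-79) at 10 uM ATP, pH 7.6, room temperature. Compounds were titrated. AlphaScreen signal used anti-phospho-cJun (Ser73) antibody.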

[9] = target: 3',5'-cyclic-AMP phosphodiesterase 4B (Homo sapiens) (UniProt Q07343); experiment: qHTS Assay for Inhibitors of PDE-IV (AID 607; active = well fitted activation curve with a large enough effect in the main read-out, with a control signal flat, not every such curve was filed as active; also: % of control where 0% means no effect); conditions: HEK293 ACTOne CNG channel cells, membrane potential fluorescence; series mostly up to 22.9 µM
In short: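 Live HEK293 cells with a modified cyclic nucleotide-gated (CNG) channel report intracellular cAMP via membrane-potential dye fluorescence (ex 535/em 590 nm). Endogenous PDE-IV was targeted. Compounds were tested at up to 22.9 uM final; RO 20-1724 100 uM served as control.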

[10] = target: Cytochrome P450 3A4 (Homo sapiens) (UniProt P08684); experiment: qHTS Assay for Inhibitors and Substrates of Cytochrome P450 3A4 (AID 884); conditions: recombinant CYP3A4, Luciferin-PPXE luminescence; series mostly up to 57.1 µM; also: potency is read from the fitted curve at half-maximal effect; nearly all actives have a fitted effect of over 50% in size
In short: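 20 nM human CYP3A4 with 25 uM Luciferin-PPXE (at KM) in 200 mM KPO4, preincubated 10 min with compound; NADPH regeneration started a 60 min RT reaction. Luciferin detected by luminescence, normalized to 57 uM ketoconazole as full inhibition.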

[11] = target: Cytochrome P450 3A4 (Homo sapiens) (UniProt P08684); experiment: qHTS Assay for Activators of Cytochrome P450 3A4 (AID 885); conditions: recombinant CYP3A4, Luciferin-PPXE luminescence, 60 min; series mostly up to 57.1 µM; also: nearly all actives have a fitted effect of over 65% in size
In short: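 Quantitative HTS format: compounds preincubated with 20nM human CYP3A4 and Luciferin-PPXE substrate at KM, reaction started by NADPH regeneration, stopped after 60 min, luciferase luminescence read 20 min later.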

[12] = qHTS Assay for Identification of Small Molecule Agonists for Hypoxia Response Element Signaling Pathway (AID 914; active = well fitted activation curve with a large enough effect in the signal ratio, with a control signal flat, not every such curve was filed as active; the % refers to the signal ratio; also: potency is read from the fitted curve at half-maximal effect; as to activation: % of control where 0% means no effect); conditions: ME-180 (cervical carcinoma) HRE-bla reporter, beta-lactamase ratio, CoCl2, 17 h; activation: stronger effect = higher value
In short: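 HRE-bla ME-180 assay for agonist-like enhancement of an EC50 CoCl2 stimulus: 17 h at 37 degrees Celsius, CCF4 for 2.5 h, ratiometric 460/530 nm signal converted to %Activity and fitted to AC50.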

[13] = qHTS Assay for Lipid Storage Modulators (AID 1519; calls by dose curve); conditions: Drosophila S3 cells, BODIPY lipid droplet/cell ratio, laser cytometry, cells loaded with oleic acid; for activity change, negative = inhibition: at 57.5 µM (top of the series)
In short: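 Cells seeded at 5,000 per well were treated with compounds over a concentration series and loaded with oleic acid (400 uM, as added). Lipid droplet fluorescence (488 nm excitation, 500-530 nm channel) was read by laser-scanning cytometry and normalized to 20 uM Triacsin C.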

[14] = target: Dual specificity protein kinase CLK4 (Homo sapiens) (UniProt Q9HAZ1); experiment: qHTS Assay for Inhibitors of CDC-like Kinase 4 (ADP-Glo Assay) (AID 1771); conditions: recombinant CLK4, ADP-Glo luminescence; series mostly up to 80 µM; also: % is scaled to controls: 0 for no effect and ±100 for the full control effect; nearly all actives have a fitted effect of over 70% in size
In short: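 Clk4 (25 nM) was incubated 1 hr at room temperature with 100 uM RS repeat peptide and 1 uM ATP in buffer with 2 mM MgCl2, 0.5 mM EGTA, 2.5 mM DTT. ADP formed was quantified by ADP-Glo luminescence.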

[15] = target: Dual specificity protein kinase CLK4 (Homo sapiens) (UniProt Q9HAZ1); experiment: qHTS Assay for Inhibitors of CDC-like Kinase 4 (ADP-FP Assay) (AID 1795); conditions: Transcreener ADP fluorescence polarization; series mostly up to 50 µM;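 also: recombinant human CLK4 phosphorylating RS repeat peptide at 1 µM ATP; % is scaled to controls: 0 for no effect and ±100 for the full control effect; nearly all actives have a fitted effect of over 60% in size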
In short: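 Inhibition of ADP formation by 6.25 nM Clk4 is measured using 1 uM ATP and 100 uM RS repeat peptide over one hour. Produced ADP displaces a fluorescent tracer from antibody, lowering polarization.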

[16] = target: Ubiquitin carboxyl-terminal hydrolase 1 (Homo sapiens) (UniProt O94782); experiment: Inhibitors of USP1/UAF1: Pilot qHTS (AID 504865); conditions: purified USP1/UAF1, Ub-rhodamine cleavage fluorescence; series mostly up to 54.9 µM;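 also: rhodamine fluorescence freed from ubiquitin-rhodamine substrate followed over time; top concentration of the series differs between compounds; % is scaled to controls: 0 for no effect and ±100 for the full control effect; nearly all actives have a fitted effect of over 35% in size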
In short: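 Kinetic fluorescence assay: 1nM USP1/UAF1, 15 min compound preincubation, then 150nM Ub-Rho; 480/540 nm.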

[17] = Primary qHTS for small molecule stabilizers of the endoplasmic reticulum resident proteome: Secreted ER Calcium Modulated Protein (SERCaMP) assay (AID 1508630); conditions: SH-SY5Y GLuc-SERCaMP (Gaussia luciferase released on ER calcium loss) secretion, thapsigargin, luminescence; series mostly up to 38.4 µM; also: % is scaled to controls: 0 for no effect and ±100 for the full control effect
In short: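 GLuc-SERCaMP-expressing SH-SY5Y cells, pretreated 16 h with compound, are challenged with thapsigargin to empty ER calcium stores; after 4 h, coelenterazine is added directly to the medium and luminescence is imaged.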

[18] = target: Dual specificity protein kinase CLK4 (Homo sapiens) (UniProt Q9HAZ1); experiment: qHTS Assay for Inhibitors of CDC-like Kinase 4 (Kinase-Glo Assay) (AID 1770); conditions: recombinant Clk4, Kinase-Glo ATP depletion luminescence; series mostly up to 66.7 µM; also: % is scaled to controls: 0 for no effect and ±100 for the full control effect; nearly all actives have a fitted effect of over 65% in size
In short: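 Inhibition was judged from remaining ATP, measured by Ultra-Glo luciferase bioluminescence after Clk4 (25 nM) had acted on RS peptide at 1 uM ATP for 4.5 hours, room temperature.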

[19] = measured here: cell count channel max response
[20] = measured here: lipid channel max response

Sequence of Lysosomal acid glucosylceramidase (Homo sapiens) (P04062 whole entry, looked up): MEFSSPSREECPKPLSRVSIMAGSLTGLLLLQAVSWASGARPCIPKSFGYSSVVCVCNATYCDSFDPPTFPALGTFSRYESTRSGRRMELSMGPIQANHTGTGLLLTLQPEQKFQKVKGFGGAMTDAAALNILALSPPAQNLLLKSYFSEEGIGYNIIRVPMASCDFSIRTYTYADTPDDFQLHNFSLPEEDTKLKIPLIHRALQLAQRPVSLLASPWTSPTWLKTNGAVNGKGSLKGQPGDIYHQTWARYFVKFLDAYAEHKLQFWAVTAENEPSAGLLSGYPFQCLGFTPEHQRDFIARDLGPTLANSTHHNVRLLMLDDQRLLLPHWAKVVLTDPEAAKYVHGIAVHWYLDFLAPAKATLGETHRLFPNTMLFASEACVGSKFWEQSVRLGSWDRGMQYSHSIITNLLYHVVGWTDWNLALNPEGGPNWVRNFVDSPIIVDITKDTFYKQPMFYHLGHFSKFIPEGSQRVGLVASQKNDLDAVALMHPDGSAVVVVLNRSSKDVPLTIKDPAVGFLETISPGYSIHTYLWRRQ
Sequence of Dual specificity protein kinase CLK4 (Homo sapiens) (Q9HAZ1 whole entry, looked up): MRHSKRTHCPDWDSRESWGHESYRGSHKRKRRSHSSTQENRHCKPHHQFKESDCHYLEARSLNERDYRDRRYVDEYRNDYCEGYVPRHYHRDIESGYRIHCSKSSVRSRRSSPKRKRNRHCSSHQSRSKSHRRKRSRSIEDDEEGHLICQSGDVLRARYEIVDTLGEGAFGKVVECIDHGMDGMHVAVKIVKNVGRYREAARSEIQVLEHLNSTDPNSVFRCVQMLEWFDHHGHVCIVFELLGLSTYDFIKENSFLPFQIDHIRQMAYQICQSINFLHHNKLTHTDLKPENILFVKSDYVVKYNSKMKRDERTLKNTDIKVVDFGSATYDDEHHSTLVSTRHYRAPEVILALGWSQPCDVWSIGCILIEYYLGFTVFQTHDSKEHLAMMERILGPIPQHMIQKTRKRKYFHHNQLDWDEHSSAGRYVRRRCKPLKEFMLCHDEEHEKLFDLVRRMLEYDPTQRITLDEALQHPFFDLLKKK
Sequence of Ubiquitin carboxyl-terminal hydrolase 1 (Homo sapiens) (O94782 whole entry, looked up): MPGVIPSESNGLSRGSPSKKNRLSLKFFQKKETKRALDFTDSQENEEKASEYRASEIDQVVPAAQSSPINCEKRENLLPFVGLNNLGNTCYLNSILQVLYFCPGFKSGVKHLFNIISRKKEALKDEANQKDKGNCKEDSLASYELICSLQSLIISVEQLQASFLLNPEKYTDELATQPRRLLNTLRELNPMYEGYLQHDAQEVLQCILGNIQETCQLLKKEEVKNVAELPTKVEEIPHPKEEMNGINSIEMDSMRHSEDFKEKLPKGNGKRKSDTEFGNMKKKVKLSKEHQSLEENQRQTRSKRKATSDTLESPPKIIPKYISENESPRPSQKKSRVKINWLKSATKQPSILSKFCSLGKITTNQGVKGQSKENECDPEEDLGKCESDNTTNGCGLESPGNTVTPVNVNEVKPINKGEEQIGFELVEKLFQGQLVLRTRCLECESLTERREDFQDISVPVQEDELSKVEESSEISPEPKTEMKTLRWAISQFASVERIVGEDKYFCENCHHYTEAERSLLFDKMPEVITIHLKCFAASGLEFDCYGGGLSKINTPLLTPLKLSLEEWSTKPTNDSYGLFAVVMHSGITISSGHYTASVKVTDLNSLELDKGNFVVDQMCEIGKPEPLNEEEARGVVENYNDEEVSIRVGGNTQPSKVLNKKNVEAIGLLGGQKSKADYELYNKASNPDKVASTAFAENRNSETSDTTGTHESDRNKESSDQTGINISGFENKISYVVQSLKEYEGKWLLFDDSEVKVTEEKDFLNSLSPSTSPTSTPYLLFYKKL
Sequence of Cytochrome P450 3A4 (Homo sapiens) (P08684 whole entry, looked up): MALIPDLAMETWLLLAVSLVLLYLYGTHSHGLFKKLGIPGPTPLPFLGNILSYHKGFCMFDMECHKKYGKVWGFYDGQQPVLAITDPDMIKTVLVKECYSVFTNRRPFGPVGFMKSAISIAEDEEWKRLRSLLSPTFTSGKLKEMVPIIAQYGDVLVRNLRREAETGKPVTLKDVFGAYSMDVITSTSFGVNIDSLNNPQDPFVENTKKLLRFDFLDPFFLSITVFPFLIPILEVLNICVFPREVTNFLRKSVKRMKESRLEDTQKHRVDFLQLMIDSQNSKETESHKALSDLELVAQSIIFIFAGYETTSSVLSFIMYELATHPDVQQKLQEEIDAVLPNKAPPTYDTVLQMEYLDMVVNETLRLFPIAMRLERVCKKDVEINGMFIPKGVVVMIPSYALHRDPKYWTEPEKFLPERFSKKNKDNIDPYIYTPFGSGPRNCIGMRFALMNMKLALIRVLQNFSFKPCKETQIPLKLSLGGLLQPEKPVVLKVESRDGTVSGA
Sequence of 3',5'-cyclic-AMP phosphodiesterase 4B (Homo sapiens) (Q07343 whole entry, looked up): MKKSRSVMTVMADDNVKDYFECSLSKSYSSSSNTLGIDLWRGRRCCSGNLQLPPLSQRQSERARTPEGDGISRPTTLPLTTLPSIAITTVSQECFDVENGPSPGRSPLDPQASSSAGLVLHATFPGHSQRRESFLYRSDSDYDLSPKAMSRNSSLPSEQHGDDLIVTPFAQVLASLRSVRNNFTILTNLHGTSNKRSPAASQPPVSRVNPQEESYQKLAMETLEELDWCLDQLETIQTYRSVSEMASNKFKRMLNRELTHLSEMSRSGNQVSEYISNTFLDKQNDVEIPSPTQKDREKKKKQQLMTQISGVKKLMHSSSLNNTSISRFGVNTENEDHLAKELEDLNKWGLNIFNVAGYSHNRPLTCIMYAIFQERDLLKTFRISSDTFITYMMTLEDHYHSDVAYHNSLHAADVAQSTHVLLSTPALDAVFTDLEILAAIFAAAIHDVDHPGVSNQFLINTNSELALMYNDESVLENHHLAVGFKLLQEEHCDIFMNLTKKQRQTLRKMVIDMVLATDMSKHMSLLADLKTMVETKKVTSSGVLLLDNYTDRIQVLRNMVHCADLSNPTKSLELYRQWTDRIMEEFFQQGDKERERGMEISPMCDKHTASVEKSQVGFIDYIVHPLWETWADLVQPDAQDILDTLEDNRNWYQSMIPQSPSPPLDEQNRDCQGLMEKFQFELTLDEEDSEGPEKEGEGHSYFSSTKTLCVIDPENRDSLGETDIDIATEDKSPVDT
Sequence of Glucocorticoid receptor (Homo sapiens) (P04150 whole entry, looked up, the tested form may be a part): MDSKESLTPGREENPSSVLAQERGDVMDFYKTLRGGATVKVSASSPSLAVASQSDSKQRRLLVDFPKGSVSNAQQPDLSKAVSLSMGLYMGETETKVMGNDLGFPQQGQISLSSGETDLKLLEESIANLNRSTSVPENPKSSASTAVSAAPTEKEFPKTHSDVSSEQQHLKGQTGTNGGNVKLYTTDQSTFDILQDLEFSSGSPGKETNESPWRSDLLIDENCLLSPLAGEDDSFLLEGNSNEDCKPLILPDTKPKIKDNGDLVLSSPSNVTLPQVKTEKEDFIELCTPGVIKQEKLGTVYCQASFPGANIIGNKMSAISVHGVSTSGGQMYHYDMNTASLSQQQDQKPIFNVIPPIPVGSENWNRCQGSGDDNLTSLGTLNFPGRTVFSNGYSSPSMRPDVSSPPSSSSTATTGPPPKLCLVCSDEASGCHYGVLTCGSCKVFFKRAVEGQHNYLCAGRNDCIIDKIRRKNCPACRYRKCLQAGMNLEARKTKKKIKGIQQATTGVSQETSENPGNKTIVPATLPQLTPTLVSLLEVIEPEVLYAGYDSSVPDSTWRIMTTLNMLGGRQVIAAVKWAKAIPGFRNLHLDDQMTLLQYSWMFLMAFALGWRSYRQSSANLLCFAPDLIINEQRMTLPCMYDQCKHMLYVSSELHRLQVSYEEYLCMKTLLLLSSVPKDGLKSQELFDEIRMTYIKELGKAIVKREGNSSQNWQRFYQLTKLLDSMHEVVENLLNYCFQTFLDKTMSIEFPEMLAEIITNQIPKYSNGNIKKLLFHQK
Sequence of Cytochrome P450 1A2 (Homo sapiens) (P05177 whole entry, looked up): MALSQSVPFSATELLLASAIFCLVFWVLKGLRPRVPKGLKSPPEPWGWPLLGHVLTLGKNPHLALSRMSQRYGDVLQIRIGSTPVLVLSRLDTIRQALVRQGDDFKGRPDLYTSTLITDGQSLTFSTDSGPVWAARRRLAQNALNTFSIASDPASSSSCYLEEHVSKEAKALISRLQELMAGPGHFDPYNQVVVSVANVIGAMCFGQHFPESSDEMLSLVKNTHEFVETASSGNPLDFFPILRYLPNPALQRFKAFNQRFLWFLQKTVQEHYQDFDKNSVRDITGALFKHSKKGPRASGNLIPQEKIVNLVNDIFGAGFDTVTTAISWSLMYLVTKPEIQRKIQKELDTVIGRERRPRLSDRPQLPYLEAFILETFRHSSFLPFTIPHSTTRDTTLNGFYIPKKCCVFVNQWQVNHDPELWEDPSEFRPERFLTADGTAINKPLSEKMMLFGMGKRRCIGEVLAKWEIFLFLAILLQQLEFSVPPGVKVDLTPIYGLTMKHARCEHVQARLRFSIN

Cc1noc(C)c1-c1cncnc1NCc1ccccc1
active: Potency [3] 25.1 µM | Potency [10] 2 µM
inactive: Potency [1] > 11.4 µM | activity change, negative = inhibition [2] -6.64% | activity change, negative = inhibition [4] 0.549% | activity, negative = inhibition [5] -5.87% | Potency [6] > 46 µM | Potency [7] > 46 µM | outcome [8] | Potency [9] | Potency [11] | activation [12] 4.46% | activity change, negative = inhibition [13] 6.38% | Potency [14] | Potency [15] | Potency [16] | Potency [17]
15.9%: max response [13, 20]
0.495%: max response [13, 19]

CCNc1ncc2nc(-c3cn(C)c4ccccc34)c(=O)n(-c3ccc(OC)cc3)c2n1
inactive: Potency [1] > 11.4 µM | activity change, negative = inhibition [2] -24.5% | activity change, negative = inhibition [4] -8.46% | activity, negative = inhibition [5] -5.46% | Potency [6] > 9.22 µM | Potency [7] > 46 µM | outcome [8] | activation [12] -6.54% | activity change, negative = inhibition [13] 5.38% | Potency [14] | Potency [15] | Potency [16] | Potency [17]
20.6%: max response [13, 19]
23%: max response [13, 20]

N#Cc1cccc(-c2nc3cnc(N4CCOCC4)nc3n(C3CC3)c2=O)c1
inactive: Potency [6] > 9.22 µM | outcome [8] | Potency [9] | Potency [11] | activity change, negative = inhibition [13] -2.2% | Potency [18] | Potency [15] | Potency [16] | Potency [17]
17.6%: max response [13, 19]
13.2%: max response [13, 20]
active: Potency [12] 3.16 µM

Cc1nc2cnc(N3CCOCC3)nc2n(Cc2ccc(F)cc2)c1=O
15.9%: max response [13, 20]
inactive: Potency [1] > 11.4 µM | activity change, negative = inhibition [2] -3.91% | activity change, negative = inhibition [4] -17.2% | activity, negative = inhibition [5] 4.04% | Potency [6] > 9.22 µM | Potency [7] > 46 µM | outcome [8] | activity change, negative = inhibition [13] 2.61% | Potency [14] | Potency [15] | Potency [16] | Potency [17]
13.7%: max response [13, 19]

COc1ccc(-c2nc3cnc(Oc4cccc(Cl)c4)nc3n(CCC#N)c2=O)cc1
14.8%: max response [13, 20]
inactive: Potency [1] > 11.4 µM | activity change, negative = inhibition [2] -19.7% | activity, negative = inhibition [5] -7.46% | Potency [6] > 9.22 µM | Potency [7] > 46 µM | outcome [8] | Potency [9] | activity change, negative = inhibition [13] 2.97% | Potency [14] | Potency [15] | Potency [16] | Potency [17]
13.8%: max response [13, 19]

CCNc1ncc2nc(-c3cc(F)cc(F)c3)c(=O)n(C)c2n1
-3.55%: max response [13, 20]
inactive: Potency [1] > 11.4 µM | Potency [6] > 9.22 µM | Potency [7] > 46 µM | outcome [8] | activity change, negative = inhibition [13] -1.81% | Potency [18] | Potency [15] | Potency [16] | Potency [17]
-4.13%: max response [13, 19]
active: Potency [3] 2 µM | Potency [12] 3.16 µM
